From PubChem BioAssay (NCI)
Compounds without any hit were thinned out: in the full panel of roughly 83,000, 20% have a hit.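 The test compound was applied at a single concentration to cells in 96-well plates for 48 hours, and percent growth was recorded.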 Values without a mark were called inactive. The source made the active and inactive calls. Rule for the calls: active = growth percent below 10; inactive = the rest.

How the values were obtained:
Assay in all cases: NCI-60 one-dose screen, 48 h (100 = growth as untreated, 0 = no growth, -100 = all killed)
Conditions in all cases: 10 µM unless noted
[1] = system: DU-145 prostate
[2] = system: K-562 leukemia
[3] = system: MALME-3M melanoma
[4] = system: MDA-MB-231 breast
[5] = system: RXF 393 renal
[6] = system: SF-268 CNS
[7] = system: SF-295 CNS
[8] = system: SF-539 CNS
[9] = system: UACC-257 melanoma
[10] = system: M14 melanoma
[11] = system: HCT-15 colon
[12] = system: HT29 colon
[13] = system: SNB-75 CNS
[14] = system: SNB-19 CNS
[15] = system: U251 CNS
[16] = system: PC-3 prostate
[17] = system: SK-MEL-5 melanoma
[18] = system: UACC-62 melanoma
[19] = system: SK-MEL-28 melanoma

| Compound | growth [1] | growth [2] | growth [3] | growth [4] | growth [5] | growth [6] | growth [7] | growth [8] | growth [9] | growth [10] | growth [11] | growth [12] | growth [13] | growth [14] [%] | growth [15] | growth [16] | growth [17] | growth [18] | growth [19] [%] |
| --- | --- | --- | --- | --- | --- | --- | --- | --- | --- | --- | --- | --- | --- | --- | --- | --- | --- | --- | --- |
| CC1(C)C(=O)/C(=C\c2cccnc2)C[C@]2(C)[C@H]3CC[C@@H]4[C@@H](C(=O)/C=C/c5ccncc5)CC[C@@]4(C)[C@]3(C)CC[C@@H]12 | -1.7% (active) | 3.14% (active) | 0.438% (active) | 16.8% | -84.2% (active) | 27.3% | 15.9% | 1.24% (active) | 49.3% | -13% (active) | -36% (active) | 9.87% (active) | 62.6% | 15.1 | -7.74% (active) | 19.5% | -10.9% (active) | -26.7% (active) | 26.7 |
| CC(C)=CCC[C@](C)(O)[C@H]1CC[C@]2(C)[C@@H]1CC[C@@H]1[C@@]3(C)C/C(=C/c4ccc(Br)cc4)C(=O)C(C)(C)[C@@H]3CC[C@]12C | 85.6% | 85.2% | 88.7% | 85.8% | 92.9% | 92.6% | 101% | 99.5% | 91.2% | 80.3% | 85.4% | 77% | -50.3% (active) | 95.2 | 86.9% | 70.5% | 96.8% | 78.6% | 100 |
| CC(C)=CCC[C@](C)(O)[C@H]1CC[C@]2(C)[C@@H]1CC[C@@H]1[C@@]3(C)C/C(=C/c4cccc([N+](=O)[O-])c4)C(=O)C(C)(C)[C@@H]3CC[C@]12C | 68.2% | 74% | 84.5% | 88.9% | 90.1% | 93.2% | 103% | 96% | 97.9% | 83% | 83.5% | 55.4% | 0.754% (active) | 96 | 85.7% | 58.2% | 101% | 78.1% | 104 |
| O=[N+]([O-])c1cc(S(=O)(=O)c2ccc(F)c([N+](=O)[O-])c2)ccc1F | 98.1% | 40.4% | 132% | 103% | 82.9% | 108% | 111% | 109% | 75.4% | 81.7% | 36.5% | 97% | 97.2% | 106 | 62.8% | 107% | 106% | 105% | 110 |
| Cc1csc(Nc2nc(-c3ccc(Cl)cc3)nc(C(Cl)(Cl)Cl)n2)n1 | 12.6% | 87.2% | 99.9% | 79.9% | 87.1% | 90.5% | 60.8% | 87.2% | 98.7% | 95.9% | 84.1% | 63.1% | 89.4% | 72.9 | 72.8% | 74.1% | 93.1% | 83.2% | 92 |
| COc1ccc(C2CC(=O)c3c(nc4ccc(Cl)cc4c3N)C2)cc1 (centres undefined) | 101% | 93.4% | 106% | 114% | 99.3% | 108% | 95.4% | 107% | 113% | 103% | 92.5% | 101% | 95.7% | 103 | 106% | 101% | 98.3% | 99.5% | 98.4 |
| COC(=O)[C@]12CC[C@@H](C(/C=C/c3cccnc3)=N/O)[C@@H]1[C@H]1CC[C@@H]3[C@@]4(C)CC(=C/c5cccnc5)/C(=N/O)C(C)(C)[C@@H]4CC[C@@]3(C)[C@]1(C)CC2 | 55.6% | 24.9% | 39.2% | 45.5% | 67.1% | 56.7% | 30.6% | 72.3% | 59.1% | 19.3% | 23.4% | 32.8% | 22.8% | 71.9 | 52.9% | 20.8% | -21.5% (active) | 15.7% | 50.8 |
| NC(N)=N/N=C/c1ccc(-c2ccc(-c3ccc(Cl)cn3)s2)cc1 | 94.4% | 1.08% (active) | 101% | 76.8% | 59.2% | 88.2% | 102% | 85.9% | 109% | 94.7% | -4.03% (active) | 11.9% | 88.9% | 94.2 | 20.6% | -42.3% (active) | 91.6% | 99.1% | 99.2 |
| COc1ccc(/C=C(\C#N)c2cc3ccccc3n2S(C)(=O)=O)cc1 | 98.2% | 30.8% | 66.5% | 85.4% | 78.1% | 88% | 71.6% | 79.1% | 90.2% | 56.1% | 46.4% | 102% | 73.1% | 82.3 | 96.8% | 80.2% | 87.8% | 58.1% | 82.5 |
| Cn1c(/C(C#N)=C/c2ccc3ccccc3c2)cc2ccccc21 | 14.9% | 13.9% | 46.5% | 5.53% (active) | 41.1% | 42.9% | 3.45% (active) | 3.9% (active) | 84.8% | 5.87% (active) | 5.67% (active) | 21.8% | 15.3% | 23.9 | 34.1% | 28.8% | -26.7% (active) | 18.7% | 63.4 |
| Cc1cc2nc3c4cc(N)ccc4n(CCN(C)C)c3nc2cc1C | 12.6% | 5.75% (active) | -16.6% (active) | 7.84% (active) | 15.3% | 29.7% | 1.26% (active) | 10.5% | 11.9% | 7.08% (active) | -24% (active) | 14.3% | 20.1% | 13.2 | 16.2% | 21.8% | 21.8% | 6.43% (active) | 13.3 |
| CCN1CCN(C(=O)[C@@]2(C)CC[C@]3(C)CC[C@]4(C)C(=CC(=O)[C@@H]5[C@@]6(C)CC[C@H](OCCC#N)C(C)(C)[C@@H]6CC[C@]54C)[C@@H]3C2)CC1 | 97% | 31.8% | 65.3% | 97.5% | 85% | 90.4% | 84% | 80.4% | 88.4% | 96% | 69.5% | 42.6% | 59.9% | 103 | 64.2% | 72.1% | 90.2% | 87.1% | 67.7 |
| CC1(C)[C@@H](O)CC[C@]2(C)[C@H]3CC[C@@H]4[C@H]5[C@H](C(=O)/C=C/c6ccc(C(F)(F)F)cc6)CC[C@]5(CO)CC[C@@]4(C)[C@]3(C)CC[C@@H]12 | 70.1% | 32.9% | 8.37% (active) | 71.4% | 32.3% | 75.5% | 72.1% | 55.1% | 67.4% | 7.81% (active) | 34.4% | 36.1% | 60% | 61.1 | 53.6% | 43.9% | 13.1% | 36.5% | 54.6 |
| CN(C)CCCC1(c2ccc(F)cc2)OCc2cc(-c3ccc(C(F)(F)F)nc3)ccc21 (centres undefined) | 83.6% | 13.5% | 34.9% | 72.6% | 45.1% | 73.7% | 81.2% | 80.8% | -31.8% (active) | 13.8% | 78.4% | 64.8% | 41.7% | 76.7 | 57.1% | 68.7% | 75.3% | 86.1% | 81 |
| Cc1ccc(/C=C(\C#N)c2cc3ccccc3n2C)cc1 | 25.5% | 14.7% | 59.8% | 18.7% | 20.6% | 64.4% | 9.43% (active) | 8.03% (active) | 89.6% | 14% | 10.3% | 17.1% | 19.4% | 29.3 | 30.9% | 36.1% | 23% | 20% | 65.4 |
| O=c1[nH]ncc(Br)c1Br | 54.4% | 3.3% (active) | -7.27% (active) | 28.7% | -85.5% (active) | -18.3% (active) | 102% | 93.5% | -36.7% (active) | -84.8% (active) | 15.7% | -35.1% (active) | 79.8% | 72.4 | 30.9% | 65.7% | 69.4% | 87.3% | 14.7 |
